Compound activity deposited in PubChem BioAssay by National Center for Advancing Translational Sciences (NCATS).
IL-1B inflam inh – blocks inflammasome-driven IL-1 beta release. THP-1 LPS/ATP IL-1B secretion, AlphaLISA, 16 h; hits give low values. 360,000 compounds, 4.7% hits. activity change, % at 57.5 µM; in the data active means activity change below about -50%; inconclusive means mostly about -30% to -49%
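THP-1 cells pretreated 1 hr with compounds (up to 57.5 uM final), then stimulated with LPS (250 ng/mL final) plus ATP (1.25 mM final); secreted IL-1B measured by AlphaLISA after 16 hr, decreased signal indicating inhibition.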
HT1080-NT tox – kills 2HG-producing HT-1080-NT fibrosarcoma cells | Potency, µM (highest dose often 46.1 µM), without a hit: at the top dose activity, negative = less viability, most hits filed as cytotoxic | AID 686970 | HT-1080-NT fibrosarcoma viability, CellTiter-Glo ATP luminescence, 48 h | 360,000 compounds, 1.6% hits;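 further: NT is the 2HG producing partner of a matched IDH1 knockdown line; potency means the concentration at half of the fitted maximal effect; 0% = DMSO-treated cells and -100% = media-only wells without cells; nearly all actives have a fitted effect of over 55% in size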
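Toxicity toward the 2HG-producing NT line was scored as %Activity, normalised to DMSO and no-cell wells, from CellTiter-Glo luminescence after 48 hours' treatment.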
uPA surface inh – cell surface uPA generation inhibition | cell surface uPA generation assay, qHTS | 330,000 compounds, 0.31% hits | Potency, µM (series often up to 38.3 µM), inactives show at the highest dose activity change, negative = inhibition, most hits filed as inhibitors; active means well fitted inhibition curve with a large enough effect; inconclusive means small, poorly fitted or top-dose-only effect; inactive means no such curve, though single readings can be large or run the other way; tested in mouse RAW 264.7 cells; further: potency means the concentration at half of the fitted maximal effect; nearly all actives have a fitted effect of over 55% in size
TDP1 cell noCPT – qHTS for Inhibitors of human tyrosyl-DNA phosphodiesterase 1 (TDP1): qHTS in cells in absence of CPT; DT40 Tdp1-/- hTDP1 cells, no CPT, ATP luminescence, 48 h; Potency, µM (titrated, usually from 46.2 µM), inactives show at the top dose activity change, negative = growth inhibition, hits mostly inhibitors; 420,000 compounds, 15% hits; AID 686978, 2013; further: potency means the concentration at half of the fitted maximal effect; nearly all actives have a fitted effect of over 55% in size
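Seeded 400 DT40-hTDP1 cells/well (vehicle DMSO, no 20 nM CPT); pinned compounds; ≥48 hr at 37 °C; CellTiter-Glo luminescence as viability measure.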
DT40 TDP1 CPT – growth inhibition of DT40 Tdp1-/-;hTDP1 cells with camptothecin (screen for TDP1 inhibitors); chicken DT40 Tdp1-/-;hTDP1 cells + 20 nM CPT, ATP luminescence, 48 h; Potency, µM (series often up to 46.2 µM), without a hit: top-dose activity change, negative = growth inhibition, hits mostly inhibitors; 420,000 compounds, 12% hits; AID 686979; further: potency means the concentration at half of the fitted maximal effect; nearly all actives have a fitted effect of over 55% in size
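Chicken DT40 Tdp1-/- cells stably complemented with human TDP1 were seeded at 400 cells/well in medium containing 20 nM camptothecin, exposed to pin-transferred compounds, and grown at 37 °C for at least 48 hr. Viability was read as ATP luminescence.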
HT1080 IDH1KD tx – toxicity to HT-1080 IDH1 knockdown cells (counter line); 360,000 compounds, 2% hits; HT-1080 IDH1 knockdown viability, ATP luminescence, 48 h; Potency, µM (doses to about 46.1 µM), for inactives: at the highest dose activity, negative = toxicity, actives largely listed as cytotoxic;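 further: potency means the concentration at half of the fitted maximal effect; 0% = DMSO wells and -100% = cell-free medium wells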
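In this qHTS, HT-1080 cells depleted of IDH1 are exposed for 48 h at 37 °C to compound titrations. Toxicity is scored from CellTiter-Glo luminescence, with DMSO as full viability and medium alone as none.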
* hit, by the source's call; ? = inconclusive; . = not tested or not shown; ! = repeats disagree; [ ] = another dose, or the depositor's remark. The list is not random: actives were taken first. Their share in the collection is about 19%. Unless noted, the call rests on the fitted dose curve; in most records, active means well fitted curve in the direction sought with a large enough effect; inconclusive means small, poorly fitted or top-dose-only effect, or another doubt; inactive means no such curve, though single readings can be large; an effect the other way counts as inactive or inconclusive. Unless noted, on the % scale 0 is the no-effect control and ±100 the full control effect.

SMILES | IL-1B inflam inh | HT1080-NT tox | uPA surface inh | TDP1 cell noCPT | DT40 TDP1 CPT | HT1080 IDH1KD tx
CN(C)c1ccc(-c2ccnc3c2CC(C)(C(=O)NCc2ccco2)O3)cc1 (centres undefined) | -5 | ? | . | 6.5µM* | 4.1µM* | ?
Cc1ccccc1NC(=O)CSc1ncc2c(n1)-c1ccccc1N(C)S2(=O)=O | . | . | . | -26% | ? | .
CCOc1ccc(C(=O)CCC(=O)Nc2ccc(C)c(S(=O)(=O)N3CCCCC3)c2)cc1 | -9 | -1% | 6% | 16µM* | -15% | -17%
COc1ccc(S(=O)(=O)Cc2ccccc2)cc1N | 1 | -10% | -11% | ? | 9.2µM* | ?
CC(=O)O[C@]1(C(C)=O)CC[C@H]2[C@@H]3C=C(C)C4=CC(=O)CC[C@@H]4[C@H]3CC[C@@]21C | ? | ? | 4% | 4.6µM* | ? | 0%
Nc1nc(Cl)c2ncn(C3OC(CO)C(O)C3O)c2n1 (centres undefined) | 6 | -3% | -2% | ? | ? | ?
Cc1ccccc1C(=O)Nc1cc2c(cc1N1CCCCC1)n(C)c(=O)n2C | . | . | . | 12µM* | -82% | .
COc1ccc2c(c1)OC(C)(C)C(c1ccccc1)C2c1ccc(OCCN2CCCC2)cc1 (centres undefined) | . | . | . | 27µM* | 21µM* | .
O=C1c2ccccc2C(=O)N1Cc1ccco1 | 4 | 14% | 0% | 17% | 8% | 11%
Cc1ccc(/C=C2/SC(=S)N(CCCC(=O)Nc3ccc(O)cc3)C2=O)cc1 | -62* | 16µM* | -13% | 23µM* | ? | 21µM*
CC1ON=C(c2ccccn2)N(Cc2ccc3c(c2)OCO3)C1=O (centres undefined) | 43 | 17% | . | ? | ? | 12%
OC(c1ccccc1)(c1nc(-c2ccccc2)cs1)C(F)(F)F (centres undefined) | -29 | 21µM* | . | 21µM* | 18µM* | ?
C=CCC[C@H](CCCCC)OC(=O)/C=C/[C@@H](O)[C@H](O)C[C@H](O)CC=C | -13 | -22% | . | ? | ? | -12%
Cc1cc(C)c(C(=O)c2ccccc2C(=O)O)c(C)c1 | -1 | 4% | . | ? | -7% | -4%
Cc1ccc(S(=O)(=O)N(CC(=O)N/N=C/c2cccc(C)c2)c2cccc3cccnc23)cc1 | -10 | 7% | -5% | 21µM* | ? | 1%[9.24 µM]
O=C(c1ccccc1)c1ccc(C(=O)N2CCN(c3ccccc3O)CC2)cc1 | ? | 0% | . | 12µM* | 26µM* | 1%
Nc1cc([N+](=O)[O-])ccc1Nc1ccc(O)cc1 | -9 | -10% | ? | ? | ? | -23%
CCCn1c(SCC(=O)N(C)C2CCS(=O)(=O)C2)nc2sc3c(c2c1=O)CCC3 (centres undefined) | -8 | -5% | -1% | ? | ? | -22%
CCN1C(=O)[C@@H]2[C@@H](c3ccc(-c4ccc(F)cc4)c(OC)c3)N3CCC[C@@]3(C(=O)OC)[C@@H]2C1=O | -7 | -7% | 4% | ? | 23µM* | 2%
Cc1cccc(Nc2nc(N3CCCCC3)nc(N3CCCCC3)n2)c1 | -3 | -19% | 3% | -15% | -18% | 0%
CCC(=O)N1c2nc(C(C)C)nn2C2(CCCCC2)[C@@H]2CCCC[C@@H]21 | . | . | . | 4.1µM* | 8.2µM* | .
COc1ccccc1NC(=O)CC1C(=O)NCCN1C(=O)Nc1ccc(Cl)c(Cl)c1 (centres undefined) | . | 16µM* | 1% | -23% | ? | ?
COc1ccccc1N1CCN(C(=O)c2cc3ccccc3[nH]2)CC1 | 0 | 4% | 8% | ? | ? | -13%
COc1ccc(-c2noc(CSc3nnc(-c4ccncc4)n3-c3ccc(F)cc3)n2)cc1OC | ? | ? | 7% | ? | ? | -29%[9.24 µM]
O=C(CN1c2ccccc2Sc2ccccc21)NNC(=O)Nc1ccc(Cl)cc1 | -80* | 23µM* | 5% | ? | ? | 21µM*
SMILES | IL-1B inflam inh | HT1080-NT tox | uPA surface inh | TDP1 cell noCPT | DT40 TDP1 CPT | HT1080 IDH1KD tx
CN(C(=O)c1ccc(OC2CCN(Cc3ccccn3)CC2)cc1)C1CCCCC1 | -7 | -9% | 0% | -12% | ? | -1%
CCCCOc1ccc(C(C)NC(=O)CN2C(=O)CSc3ccc(S(=O)(=O)N4CCOCC4)cc32)cc1 (centres undefined) | . | . | . | 23µM* | ? | .
O=C(Nc1ccccc1N1CCCCC1)C1CCN(C(=O)c2ccc(Cl)cc2)CC1 | -72* | -5% | 2% | ? | 23µM* | -4%
COc1ccc(CNc2ccc(C)c(C)c2)cc1 | 7 | 6% | 2% | -2% | 0% | 11%
CCn1c(=O)c2cc(C(=O)NCCCN3CCN(C)CC3)sc2c2ccccc21 | . | . | . | ? | 16µM* | .
Cc1cccc(-c2cnc(C(O)c3ccc(-c4ccccc4)cc3)[nH]2)c1 (centres undefined) | -2 | ? | . | 23µM* | 23µM* | ?
COC(=O)C1=C(C)NC(=O)/C1=C\c1ccco1 | -8 | 0% | -4% | -3% | -15% | 2%
CCN(CC)c1ccc(C(=O)NCc2ccc3c(c2)CCN3C(=O)c2ccc(F)cc2)cc1 | . | . | . | 4.6µM* | 5.8µM* | .
O=C(COc1ncnc2sccc12)NC1CCCCC1 | 33 | 11% | -2% | -2% | 2% | 8%
Cc1ccc(OCC(=O)c2ccc(Cl)s2)c([N+](=O)[O-])n1 | -73* | 1% | . | 13µM* | 3.7µM* | 5%
CCOC(=O)C1(Cc2ccccc2C(F)(F)F)CCN(Cc2ccon2)CC1 | -8 | -21% | 1% | 15µM* | ? | -24%
COc1ccccc1CNC(=O)c1cccn1-c1nnc(N2CCCCC2)s1 | . | . | . | -29% | -30% | .
O=C(NCC1CCCN1S(=O)(=O)c1cccs1)c1c(F)cccc1F (centres undefined) | 1 | 7% | 0% | ? | -7% | 5%
O=C(CCc1nnc(CCc2ccccc2)o1)NC(c1cccnc1)C(F)(F)F (centres undefined) | 0 | 19% | -3% | 2% | -13% | 16%
CCCc1nc2ccccc2c(=O)n1N | 1 | 0% | -3% | -6% | 4% | 4%
COc1ccc(Cc2nnc(NC(=O)c3ccco3)s2)cc1 | -23 | 0% | 0% | -4% | -2% | -1%
CC#CCC(C)[C@H](O)/C=C/[C@@H]1[C@H]2C/C(=C/CCCC(=O)O)C[C@H]2C[C@H]1O (some centres undefined) | . | . | . | -2% | 15% | .
CCN(C[C@H]1N[C@@](CC)(C(=O)OC)[C@H]2C(=O)N(Cc3ccccc3)C(=O)[C@@H]12)S(=O)(=O)c1ccc(OC(F)(F)F)cc1 | -8 | 9% | -1% | 16µM* | ? | 1%
COc1ccc(NC(=O)C23CC4CC(C2)CC(n2cnc(Br)n2)(C4)C3)cc1Cl | 13 | -2% | 1% | 23µM* | ? | -22%
